# Test results from the supplement of paper PMC10849652.
# The full data set covers some 7,900 targets. This sample favours those with a hit. About 0.6% of all pairs of compound and target were hits. A number with no mark means an inactive call.
# Experiments:
# Test in all cases: log2 fold change, soluble protein after heating vs DMSO (PISA); higher = thermal stabilisation; K562 cells, 10 uM, 30 min; active = over 0.2 and 3.5 SD of the protein, either way, in both replicates (recomputed)
# [1] = compound: COC1=CC=C(C=C1)CN2C=CC3=C2C=C(C=C3)C(=O)NO
# In short: (§1)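 Aliquots of K562 cells (2×10^6 cells/mL) treated with 10 μM compound for 30 min were heated for 3 min over 48°C-58°C. After pooling and extraction in PBS with 0.5% NP-40 at 4°C, soluble protein from a 21,000xg, 90 min spin was quantified by TMTpro 16plex LC-MS/MS with channel sums equalised. Thermal stability is expressed against control samples, from duplicates, as a log2 fold change.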
# filanesib = compound: CON(C)C(=O)N1N=C(c2cc(F)ccc2F)S[C@@]1(CCCN)c1ccccc1 [filanesib]
# In short: as §1
# zotarolimus = compound: CO[C@H]1C[C@@H]2CC[C@@H](C)[C@@](O)(O2)C(=O)C(=O)N2CCCC[C@H]2C(=O)O[C@H]([C@H](C)C[C@@H]2CC[C@H](n3cnnn3)[C@H](OC)C2)CC(=O)[C@H](C)/C=C(\C)[C@@H](O)[C@@H](OC)C(=O)[C@H](C)C[C@H](C)/C=C/C=C/C=C/1C [zotarolimus]
# In short: as §1
# idasanutlin = compound: COc1cc(C(=O)O)ccc1NC(=O)[C@@H]1N[C@@H](CC(C)(C)C)[C@](C#N)(c2ccc(Cl)cc2F)[C@H]1c1cccc(Cl)c1F [idasanutlin]
# In short: as §1
# alisertib = compound: COc1cc(Nc2ncc3c(n2)-c2ccc(Cl)cc2C(c2c(F)cccc2OC)=NC3)ccc1C(=O)O [alisertib]
# In short: as §1
# [2] = compound: COc1cc2nc(-c3cc(F)ccc3O)nc(N[C@@H]3CNC[C@H]3C(C)(C)O)c2cc1OC
# In short: as §1
# gefitinib = compound: COc1cc2ncnc(Nc3ccc(F)c(Cl)c3)c2cc1OCCCN1CCOCC1 [gefitinib]
# In short: as §1
# [3] = compound: COc1cccc2cc(-c3nc([C@H]4CC[C@H](C(=O)O)CC4)n4ncnc(N)c34)[nH]c12
# In short: as §1
# lapatinib = compound: CS(=O)(=O)CCNCc1ccc(-c2ccc3ncnc(Nc4ccc(OCc5cccc(F)c5)c(Cl)c4)c3c2)o1 [lapatinib]
# In short: as §1
# pictilisib = compound: CS(=O)(=O)N1CCN(Cc2cc3nc(-c4cccc5[nH]ncc45)nc(N4CCOCC4)c3s2)CC1 [pictilisib]
# In short: as §1
# [4] = compound: CS(=O)(=O)c1ccc(-c2cnc(N)c(C(=O)Nc3ccccc3)n2)cc1
# In short: as §1
# crizotinib = compound: C[C@@H](Oc1cc(-c2cnn(C3CCNCC3)c2)cnc1N)c1c(Cl)ccc(F)c1Cl [crizotinib]
# In short: as §1
# [5] = compound: C[C@@H]1COCCN1C2=NC(=NC(=C2)C3(CC3)S(=O)(=O)C)C4=C5C=CNC5=CC=C4
# In short: as §1
# [6] = compound: C[C@H](C1=CC=C(C=C1)C(=O)NC2=C3C=CNC3=NC=C2)N
# In short: as §1
# duvelisib = compound: C[C@H](Nc1ncnc2nc[nH]c12)c1cc2cccc(Cl)c2c(=O)n1-c1ccccc1 [duvelisib]
# In short: as §1
# gandotinib = compound: Cc1cc(Nc2cc(CN3CCOCC3)c3nc(C)c(Cc4ccc(Cl)cc4F)n3n2)n[nH]1 [gandotinib]
# In short: as §1
# tozasertib = compound: Cc1cc(Nc2cc(N3CCN(C)CC3)nc(Sc3ccc(NC(=O)C4CC4)cc3)n2)n[nH]1 [tozasertib]
# In short: as §1
# [7] = compound: Cc1cc(SCc2sc(-c3ccc(C(F)(F)F)cc3)nc2C)ccc1OCC(=O)O
# In short: as §1
# doramapimod = compound: Cc1ccc(-n2nc(C(C)(C)C)cc2NC(=O)Nc2ccc(OCCN3CCOCC3)c3ccccc23)cc1 [doramapimod]
# In short: as §1
# ispinesib = compound: Cc1ccc(C(=O)N(CCCN)[C@@H](c2nc3cc(Cl)ccc3c(=O)n2Cc2ccccc2)C(C)C)cc1 [ispinesib]
# In short: as §1
# Sequence of UniProt P10606 (P10606 whole entry, looked up): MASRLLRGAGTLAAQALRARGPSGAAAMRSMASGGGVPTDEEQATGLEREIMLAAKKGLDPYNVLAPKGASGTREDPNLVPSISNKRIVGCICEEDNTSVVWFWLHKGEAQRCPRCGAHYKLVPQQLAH
# Sequence of UniProt O75390 (O75390 whole entry, looked up): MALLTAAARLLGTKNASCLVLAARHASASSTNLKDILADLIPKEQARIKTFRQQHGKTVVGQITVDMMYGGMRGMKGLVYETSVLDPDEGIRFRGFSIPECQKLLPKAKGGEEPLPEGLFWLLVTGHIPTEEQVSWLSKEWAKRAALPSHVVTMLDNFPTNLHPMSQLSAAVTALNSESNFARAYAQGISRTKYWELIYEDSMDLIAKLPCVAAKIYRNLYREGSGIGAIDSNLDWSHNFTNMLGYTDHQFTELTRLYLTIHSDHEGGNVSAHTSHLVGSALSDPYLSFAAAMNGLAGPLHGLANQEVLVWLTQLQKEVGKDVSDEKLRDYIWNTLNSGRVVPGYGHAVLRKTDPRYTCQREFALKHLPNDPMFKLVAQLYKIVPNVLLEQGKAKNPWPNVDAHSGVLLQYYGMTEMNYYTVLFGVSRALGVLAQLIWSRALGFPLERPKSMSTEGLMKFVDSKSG
# Sequence of UniProt P08962 (P08962 whole entry, looked up): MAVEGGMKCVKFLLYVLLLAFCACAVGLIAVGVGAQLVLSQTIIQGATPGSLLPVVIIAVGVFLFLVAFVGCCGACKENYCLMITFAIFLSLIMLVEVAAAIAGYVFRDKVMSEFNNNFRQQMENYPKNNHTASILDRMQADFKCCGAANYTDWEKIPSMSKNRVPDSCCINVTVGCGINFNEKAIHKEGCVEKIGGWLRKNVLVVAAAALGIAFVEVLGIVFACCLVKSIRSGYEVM
# Sequence of UniProt P42575 (P42575 whole entry, looked up): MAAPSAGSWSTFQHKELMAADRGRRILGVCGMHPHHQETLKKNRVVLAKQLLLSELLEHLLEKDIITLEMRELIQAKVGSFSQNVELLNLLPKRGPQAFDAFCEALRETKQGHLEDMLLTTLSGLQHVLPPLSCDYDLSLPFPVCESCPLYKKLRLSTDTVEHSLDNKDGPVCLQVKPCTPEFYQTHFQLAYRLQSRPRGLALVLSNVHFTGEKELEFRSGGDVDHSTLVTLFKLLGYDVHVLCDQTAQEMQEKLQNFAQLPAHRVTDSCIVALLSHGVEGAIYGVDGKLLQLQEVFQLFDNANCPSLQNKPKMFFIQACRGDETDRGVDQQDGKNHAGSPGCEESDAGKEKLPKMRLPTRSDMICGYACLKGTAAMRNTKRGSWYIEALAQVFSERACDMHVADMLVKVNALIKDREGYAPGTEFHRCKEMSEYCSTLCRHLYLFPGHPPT
# Sequence of UniProt P08174 (P08174 whole entry, looked up): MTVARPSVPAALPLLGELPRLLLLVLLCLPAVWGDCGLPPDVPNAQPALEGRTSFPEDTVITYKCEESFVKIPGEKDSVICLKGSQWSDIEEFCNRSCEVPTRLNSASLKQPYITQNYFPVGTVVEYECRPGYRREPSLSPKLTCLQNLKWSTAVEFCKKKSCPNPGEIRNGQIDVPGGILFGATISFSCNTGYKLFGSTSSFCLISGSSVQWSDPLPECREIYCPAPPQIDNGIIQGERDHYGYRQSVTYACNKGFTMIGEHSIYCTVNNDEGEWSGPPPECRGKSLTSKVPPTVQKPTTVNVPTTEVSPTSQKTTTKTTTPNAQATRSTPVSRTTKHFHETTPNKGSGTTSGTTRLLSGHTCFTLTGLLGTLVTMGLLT
# Sequence of UniProt O95628 (O95628 whole entry, looked up): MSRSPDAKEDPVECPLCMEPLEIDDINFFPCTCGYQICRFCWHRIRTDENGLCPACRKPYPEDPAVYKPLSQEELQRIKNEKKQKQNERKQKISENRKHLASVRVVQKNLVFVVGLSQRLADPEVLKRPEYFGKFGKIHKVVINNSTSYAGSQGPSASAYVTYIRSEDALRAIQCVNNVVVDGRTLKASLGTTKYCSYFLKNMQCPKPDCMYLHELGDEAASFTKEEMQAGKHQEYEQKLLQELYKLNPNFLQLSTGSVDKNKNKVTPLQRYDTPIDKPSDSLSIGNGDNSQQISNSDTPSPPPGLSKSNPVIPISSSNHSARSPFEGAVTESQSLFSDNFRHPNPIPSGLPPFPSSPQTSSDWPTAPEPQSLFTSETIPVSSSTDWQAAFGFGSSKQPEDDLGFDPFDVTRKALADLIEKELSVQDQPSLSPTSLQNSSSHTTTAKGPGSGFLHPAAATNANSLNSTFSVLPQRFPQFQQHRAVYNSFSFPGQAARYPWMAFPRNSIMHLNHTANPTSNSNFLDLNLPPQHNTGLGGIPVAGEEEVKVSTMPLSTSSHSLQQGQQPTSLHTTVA
# Sequence of UniProt O14757 (O14757 whole entry, looked up): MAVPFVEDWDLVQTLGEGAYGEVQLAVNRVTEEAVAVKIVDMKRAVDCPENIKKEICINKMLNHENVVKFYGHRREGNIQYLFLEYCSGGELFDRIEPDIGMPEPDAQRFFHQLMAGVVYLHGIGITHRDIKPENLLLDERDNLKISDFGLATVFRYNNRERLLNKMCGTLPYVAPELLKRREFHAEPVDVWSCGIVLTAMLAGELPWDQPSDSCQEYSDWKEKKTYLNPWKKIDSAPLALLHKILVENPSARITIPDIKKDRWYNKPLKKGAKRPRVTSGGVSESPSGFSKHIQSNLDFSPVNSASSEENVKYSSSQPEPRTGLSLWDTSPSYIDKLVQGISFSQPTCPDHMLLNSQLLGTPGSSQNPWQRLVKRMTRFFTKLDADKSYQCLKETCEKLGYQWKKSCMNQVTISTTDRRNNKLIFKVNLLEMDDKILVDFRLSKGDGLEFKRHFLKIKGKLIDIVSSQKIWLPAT
# Sequence of UniProt Q8N163 (Q8N163 whole entry, looked up): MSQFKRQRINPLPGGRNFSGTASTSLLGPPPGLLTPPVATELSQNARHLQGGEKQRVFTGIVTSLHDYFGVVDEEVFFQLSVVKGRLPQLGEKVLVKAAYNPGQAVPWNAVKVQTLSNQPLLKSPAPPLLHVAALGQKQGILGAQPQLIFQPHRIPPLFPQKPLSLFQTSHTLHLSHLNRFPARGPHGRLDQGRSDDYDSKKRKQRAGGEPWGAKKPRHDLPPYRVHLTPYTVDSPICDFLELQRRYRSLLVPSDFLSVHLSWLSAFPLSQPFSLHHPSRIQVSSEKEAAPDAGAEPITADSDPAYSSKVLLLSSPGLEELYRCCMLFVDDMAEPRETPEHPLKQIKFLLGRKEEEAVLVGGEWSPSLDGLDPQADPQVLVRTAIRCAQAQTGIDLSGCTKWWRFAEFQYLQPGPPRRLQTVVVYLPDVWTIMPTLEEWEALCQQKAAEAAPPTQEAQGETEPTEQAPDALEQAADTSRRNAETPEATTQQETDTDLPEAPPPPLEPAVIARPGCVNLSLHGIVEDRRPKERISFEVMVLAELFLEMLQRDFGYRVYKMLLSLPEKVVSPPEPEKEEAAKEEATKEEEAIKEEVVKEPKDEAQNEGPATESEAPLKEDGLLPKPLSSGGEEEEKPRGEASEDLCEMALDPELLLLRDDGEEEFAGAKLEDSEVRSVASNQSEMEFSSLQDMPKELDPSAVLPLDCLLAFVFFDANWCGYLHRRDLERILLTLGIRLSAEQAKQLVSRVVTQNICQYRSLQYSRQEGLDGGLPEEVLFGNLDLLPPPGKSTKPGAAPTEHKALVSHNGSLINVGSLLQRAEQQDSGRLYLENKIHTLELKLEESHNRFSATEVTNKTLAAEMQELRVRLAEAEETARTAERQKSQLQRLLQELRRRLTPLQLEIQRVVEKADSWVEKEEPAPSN
# Sequence of UniProt P86791 (P86791 whole entry, looked up): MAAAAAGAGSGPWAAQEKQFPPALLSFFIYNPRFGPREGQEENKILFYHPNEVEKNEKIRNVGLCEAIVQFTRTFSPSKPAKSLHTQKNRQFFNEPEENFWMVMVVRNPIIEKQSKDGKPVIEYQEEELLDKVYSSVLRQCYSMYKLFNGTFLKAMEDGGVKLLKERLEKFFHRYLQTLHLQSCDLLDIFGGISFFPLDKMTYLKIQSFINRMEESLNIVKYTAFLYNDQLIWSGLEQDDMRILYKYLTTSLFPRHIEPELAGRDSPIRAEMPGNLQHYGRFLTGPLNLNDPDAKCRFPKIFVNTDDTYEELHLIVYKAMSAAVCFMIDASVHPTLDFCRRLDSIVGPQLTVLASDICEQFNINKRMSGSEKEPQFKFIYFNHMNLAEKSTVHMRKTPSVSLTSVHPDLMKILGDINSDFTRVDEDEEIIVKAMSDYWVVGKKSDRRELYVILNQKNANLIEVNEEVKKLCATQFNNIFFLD
# Sequence of UniProt Q5RI15 (Q5RI15 whole entry, looked up): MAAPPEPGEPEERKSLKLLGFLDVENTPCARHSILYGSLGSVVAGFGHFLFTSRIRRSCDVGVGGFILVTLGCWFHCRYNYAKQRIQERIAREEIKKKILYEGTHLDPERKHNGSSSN
# Sequence of UniProt Q9UNS2 (Q9UNS2 whole entry, looked up): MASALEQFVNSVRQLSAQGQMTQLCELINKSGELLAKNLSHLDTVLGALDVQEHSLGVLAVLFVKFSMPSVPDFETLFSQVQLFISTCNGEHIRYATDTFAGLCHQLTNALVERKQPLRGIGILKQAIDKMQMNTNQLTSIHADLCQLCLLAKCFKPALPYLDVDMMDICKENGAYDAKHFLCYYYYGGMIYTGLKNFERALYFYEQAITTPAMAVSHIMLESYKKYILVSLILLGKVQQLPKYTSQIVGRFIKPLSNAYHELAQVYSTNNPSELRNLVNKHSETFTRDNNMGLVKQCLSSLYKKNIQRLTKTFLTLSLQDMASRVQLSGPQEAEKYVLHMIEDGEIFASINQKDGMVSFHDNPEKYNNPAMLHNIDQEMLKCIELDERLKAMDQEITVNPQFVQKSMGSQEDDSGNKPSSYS
Target,log2 fold change [1],log2 fold change (filanesib),log2 fold change (zotarolimus),log2 fold change (idasanutlin),log2 fold change (alisertib),log2 fold change [2],log2 fold change (gefitinib),log2 fold change [3],log2 fold change (lapatinib),log2 fold change (pictilisib),log2 fold change [4],log2 fold change (crizotinib),log2 fold change [5],log2 fold change [6],log2 fold change (duvelisib),log2 fold change (gandotinib),log2 fold change (tozasertib),log2 fold change [7],log2 fold change (doramapimod),log2 fold change (ispinesib)
CD63 (UniProt P08962),-0.053,-0.336 (active),-0.01,-0.051,-0.069,-0.031,-0.076,0.096,-0.002,0.032,0.039,-0.076,0.009,-0.013,0.014,-0.023,-0.007,-0.022,0.033,-0.092
CS (UniProt O75390),0.012,-0.172,0.011,-0.033,-0.013,-0.139,0.041,0.059,-0.027,0.099,0.044,-0.122,0.072,-0.034,0.059,-0.037,0.027,0.061,0.017,-0.157
CNOT4 isoform 6 (UniProt O95628),-0.057,0.017,-0.023,-0.001,-0.036,0.037,-0.007,-0.012,-0.008,0.036,0.007,0.031,0.056,-0.076,0.06,-0.005,-0.009,0.014,-0.02,0.066
COX5B (UniProt P10606),0.012,0.212,0.094,0.019,-0.103,0.004,0.011,0.015,-0.038,-0.04,-0.07,0.186,0.081,-0.169,0.124,0.218,0.077,-0.001,0.022,0.265
COPS3 (UniProt Q9UNS2),0.12,-0.035,-0.004,-0.09,-0.012,0.008,-0.031,0.052,-0.015,-0.063,0.018,0.003,0.047,-0.023,-0.003,-0.087,0,-0.006,-0.015,0.024
CD55 isoform 7 (UniProt P08174),-0.115,0.086,0.001,0.038,-0.144,0.012,0.104,-0.136,0.031,0.005,-0.023,0.081,-0.096,-0.14,-0.021,0.052,0.067,-0.031,0.02,0.132
CASP2 (UniProt P42575),0.122,-0.02,0.047,-0.067,-0.019,-0.245,-0.082,0.072,-0.323 (active),0.069,0.004,-0.062,0.023,-0.002,0.061,-0.071,0.083,0.05,0.077,0.039
CNOT2 (UniProt Q9NZN8),-0.006,0.006,0.014,0.005,-0.01,0.021,0.017,-0.021,0.048,0.04,0.028,-0.019,0.038,0.046,-0.021,-0.045,-0.006,0.077,-0.012,-0.02
CCZ1 (UniProt P86791),0.052,-0.062,0.044,-0.015,-0.072,-0.036,0.013,0.018,-0.005,-0.047,0.022,-0.278 (active),0.009,0.005,-0.053,-0.081,-0.039,0.006,-0.036,-0.162
CIT isoform 4 (UniProt O14578),-0.099,0.055,-0.003,0.027,-0.036,-0.228 (active),-0.12,-0.06,0.031,-0.044,-0.023,-0.077,-0.013,0.08,0.064,-0.001,0.093,-0.033,0.026,0.072
CHEK1 (UniProt O14757),0.005,-0.025,-0.029,-0.041,-0.041,-0.805 (active),-0.06,0.055,-0.007,0.016,0.011,-0.116,0.044,0.049,0.059,-0.122,-0.023,0.008,-0.009,0.039
COX20 isoform 2 (UniProt Q5RI15),-0.029,-0.011,-0.029,-0.039,-0.025,0.06,-0.01,0.012,-0.014,-0.081,-0.043,0.063,-0.098,0.01,-0.017,-0.385,0.022,-0.001,-0.001,-0.017
CCAR2 isoform 2 (UniProt Q8N163),-0.038,0.024,0.063,-0.065,-0.072,-0.187,-0.03,-0.042,0.04,-0.034,-0.037,0.024,0.046,0.011,-0.001,-0.093,0.103,0.169,-0.009,-0.063
